The entries come from a sample that favours hits as a whole.
BLM helicase inh: inhibitors of human Bloom syndrome helicase BLM; hit rate 0.2% among 350,000; Potency, µM (doses to about 56.1 µM), for the others: top-dose activity change, negative = inhibition, actives largely listed as inhibitors; P54132; recombinant BLM DNA unwinding, fluorescence dequenching;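 note: plate controls were vehicle for no effect and no enzyme for full effect; nearly all actives have a fitted effect of over 35% in size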
PKM2 activator: increases activity of human pyruvate kinase M2 | Potency, µM (top dose mostly 57.5 µM), for inactives: at the highest dose activation, actives largely listed as activators | purified PKM2, Kinase-Glo ATP luminescence, activation; response scale: 0% is enzyme alone, no compound | AID 1631 | hit rate 0.34% among 260,000 | P14618; note: nearly all actives have a fitted effect of over 55% in size
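Purified hPK-M2 (>95% pure) converted ADP (0.1 mM final) to ATP with 0.5 mM PEP in 50 mM imidazole pH7.2, KCl, MgCl2, Tween 20, BSA; 1 h at room temperature. ATP detected by Kinase-Glo luminescence.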
RECQ1 inh-1: RECQ1 (human) helicase inhibition; P46063; RECQ1 DNA unwinding, red fluorescence kinetic read; Potency, µM (doses to about 57.3 µM), without a hit: at the top dose activity, negative = inhibition, hits mostly inhibitors; hit rate 0.54% among 240,000;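 note: plate controls were vehicle for no effect and no enzyme for full effect; nearly all actives have a fitted effect of over 30% in size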
Target sequence (P46063 whole entry, looked up): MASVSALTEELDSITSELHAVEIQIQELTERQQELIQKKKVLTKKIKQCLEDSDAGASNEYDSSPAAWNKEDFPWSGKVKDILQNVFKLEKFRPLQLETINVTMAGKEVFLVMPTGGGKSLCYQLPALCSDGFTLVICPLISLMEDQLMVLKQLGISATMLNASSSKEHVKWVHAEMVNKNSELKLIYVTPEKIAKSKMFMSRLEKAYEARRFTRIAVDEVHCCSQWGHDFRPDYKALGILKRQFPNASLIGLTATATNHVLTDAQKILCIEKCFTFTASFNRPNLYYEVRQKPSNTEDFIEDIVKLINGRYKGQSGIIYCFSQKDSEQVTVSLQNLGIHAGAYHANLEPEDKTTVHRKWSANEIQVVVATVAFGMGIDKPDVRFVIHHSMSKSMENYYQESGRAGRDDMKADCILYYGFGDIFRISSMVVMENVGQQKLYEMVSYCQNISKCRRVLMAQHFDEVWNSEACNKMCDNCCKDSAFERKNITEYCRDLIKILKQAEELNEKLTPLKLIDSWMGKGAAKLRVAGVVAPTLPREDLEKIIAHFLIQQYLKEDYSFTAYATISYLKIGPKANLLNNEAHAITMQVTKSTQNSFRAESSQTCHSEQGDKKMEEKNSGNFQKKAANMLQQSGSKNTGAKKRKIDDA
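RECQ1T1 50 nM; forked duplex (20 bp + 30-nt ss tails) 200 nM, ATP 2 mM final; pH 8.0, 2 mM MgCl2, 2.5 ug/ml poly(dI-dC); 15 min compound preincubation; discontinuous kinetic read over 2 h at RT.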
JMJD2E inh: blocks human JMJD2E demethylase activity. B2RXH2. JMJD2E catalytic domain, FDH-coupled NADH fluorescence (FDH is formaldehyde dehydrogenase). Potency, µM (top dose mostly 57.1 µM), without a hit: at the highest dose activity change, negative = inhibition, actives largely listed as inhibitors. hit rate 1.6% among 230,000. AID 2147; active = well fitted inhibition curve with a large enough effect, not every such curve was filed as active; inconclusive = small, poorly fitted or top-dose-only effect, or another doubt; inactive = no such curve, though single readings can be large or run the other way;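 note: 0% = wells with enzyme and -100% = buffer wells without enzyme; nearly all actives have a fitted effect of over 50% in size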
APE1 inh: blocks human APE1 abasic DNA cleavage; recombinant APE1, TAMRA/BHQ-2 abasic DNA cleavage fluorescence; Potency, µM (titrated, usually from 65.8 µM), for the others: at the highest dose activity change, negative = inhibition, actives largely listed as inhibitors; hit rate 0.35% among 350,000; AID 2517;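 note: plate controls were vehicle for no effect and reference inhibitor for full effect; nearly all actives have a fitted effect of over 55% in size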
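Kinetic fluorescence read (525 ex/598 em nm, three reads 60 s apart) of AP-site incision; signal = third minus first read. Enzyme 0.75 nM, dual-labelled THF duplex 50 nM, compound preincubation 15 min RT.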
RECQ1 inh conf: confirmation of human RECQ1 helicase inhibitors; hit rate 28% among 610; RECQ1 helicase DNA unwinding, fluorescence; Potency, µM (series often up to 229 µM), without a hit: at the highest dose activity change, negative = inhibition, most hits filed as inhibitors; shares compounds with RECQ1 inh-1; note: nearly all actives have a fitted effect of over 45% in size
ADP FP counter: displaces ADP in a fluorescence polarization counter-screen for RECQ1 hits. shares compounds with RECQ1 inh-1. ADP fluorescence polarization displacement counterscreen. hit rate 27% among 530. Potency, µM (highest dose often 228 µM), for inactives: top-dose activity change, negative = inhibition, actives largely listed as inhibitors; note: nearly all actives have a fitted effect of over 45% in size
RECQ1 inh-2: blocks human RECQ1 DNA unwinding | recombinant RECQ1 DNA unwinding, red fluorescence | shares compounds with RECQ1 inh-1 | AID 504841 | Potency, µM (series often up to 119 µM), inactives show top-dose activity, negative = inhibition, actives largely listed as inhibitors | hit rate 15% among 1,100; note: nearly all actives have a fitted effect of over 50% in size
* = called active by the depositor; i = inactive; ? = inconclusive; nt = not tested or not shown; [ ] = dose if it differs, or a comment. Unless noted, calls come from the whole dose curve; as a rule, active = well fitted curve in the direction sought with a large enough effect; inconclusive = small, poorly fitted or top-dose-only effect, or another doubt; inactive = no such curve, though single readings can be large; an effect the other way counts as inactive or inconclusive. Unless noted, % is set by controls: 0 for no effect and ±100 for the full control effect; potency is the fitted concentration of half-maximal effect.

SMILES	BLM helicase inh	PKM2 activator	RECQ1 inh-1	JMJD2E inh	APE1 inh	RECQ1 inh-2	others
Cc1ccc(S(=O)(=O)N2CCCCC2)cc1NC(=O)Cc1cccs1	nt	nt	nt	nt	18.4%	nt
O=c1c2c3c(sc2n(CCN2CCCC2)c(=O)n1Cc1ccco1)CCCCC3	6.4%	2.9%	-3.3%	-4.1%	2.4%	nt
O=C(CNC(=O)c1cccnc1)N/N=C/c1ccc(O)cc1O	-8.7%	nt	nt	nt	-6.3%	nt
CC(C)(C)OC(=O)NCCCCC1=CC2=CC(=O)C(C)(OC(=O)C3CCCC3)C(=O)C2=CO1 (stereo not drawn)	2.8%	nt	-0.2%	5.0%	-5.2%	nt
COCCOC(=O)c1c(NC(=O)CN2CCc3ccccc32)sc(C(N)=O)c1C	1.0%	6.3%	20µM*	-4.9%	-3.0%	-8.0%
CC(C)(O)C#CC#CCN1CCOCC1	-3.6%	-3.6%	?	3.6%	14.0%	-9.1%
COc1cc(OC)cc(C2=Nn3c(nnc3-c3ccccc3OC)SC2)c1	-0.1%	nt	-21.8%	nt	0.3%	nt
COc1c(O)cc2c(c1O)C1OC(CO)C(O)[C@H](O)[C@H]1OC2=O (stereo partly drawn)	3.5%	nt	-10.5%	6.5%	15.9%	nt
Cc1cc(=O)n(CCO)c(O)c1C#N	-3.3%	-6.7%	-11.7%	?	3.9%	nt
Cc1ccc(S(=O)(=O)N(CC(=O)Nc2cccc(N(C)S(C)(=O)=O)c2)c2ccc(Cl)c(Cl)c2)cc1	-11.6%	-1.6%	7.08µM*	2.0%	-2.9%	-9.1%	RECQ1 inh conf=?;ADP FP counter=5.6%[91.9 µM]
CCCOc1ccc(Cc2nn3c(=O)/c(=C/c4ccco4)sc3nc2=O)cc1	-4.3%	1.9%	25.1µM*	-2.4%	?	?
N=C1/C(=C\c2ccc(SCc3ccccc3)o2)C(=O)N=C2SC(CC(=O)N3CCOCC3)=NN12	-22.8%	-10.6%	?	?	-7.9%	-28.5%
COc1ccc(NC(=O)CCNS(=O)(=O)c2ccc3c(c2)CCC(=O)N3)cc1	-0.9%	-5.4%	-3.5%	0.5%	2.1%	nt	RECQ1 inh conf=13.6%;ADP FP counter=?
c1ccc2c(Nc3ccc4c(c3)OCCO4)c3c(nc2c1)CCC3	4.3%	-1.7%	?	-1.7%	-1.2%	-12.3%
Cc1ccc(-c2nc3c(c(=O)[nH]c(=O)n3Cc3ccccc3)n2C)o1	?	?	14.1µM*	?	22.4µM*	?	RECQ1 inh conf=?
Cc1ccc(-n2nc(C)c3c2OC(N)=C(C#N)C3c2ccoc2)cc1 (stereo not drawn)	-6.2%	19.3%	?	10µM*	?	-6.7%
COc1cc2cc3c(N)c(C(=O)NCc4ccco4)sc3nc2cc1OC	-23.8%	5.7%	?	?	?	?
c1ccc(Nc2nc(-c3ccoc3)nc3ccccc23)cc1	1.2%	nt	i	nt	-2.0%	nt
Cc1ccc(C(C)C)c(OCc2ccc(C(=O)N/N=C/c3ccc(O)c(O)c3)cc2)c1	-13.4%	1.2%	2.6%	4.6%	-0.6%	nt
O=C(Cn1c(C(F)(F)F)nc2ccccc21)Oc1cccc(C(F)(F)F)c1	1.2%	12.3%	7.9%	-1.4%	2.0%	nt
Cc1nnc2ccc(-c3ccc(NC(=O)Cc4cccs4)cc3)nn12	-12.4%	0.5%	31.6µM*	?	?	-28.6%
CCOc1cc(/C=N\Nc2nc(-c3ccc(C)cc3)c(NC(C)=O)s2)ccc1O	-5.8%	?	i	-25.1%	-10.8%	nt
COc1cc(/C=C(\C#N)C(=O)N2CCOCC2)cc(Br)c1O	-9.0%	7.6%	9.7%	0.3%	-5.0%	nt
COC(=O)[C@@H](c1ccccc1Cl)N1CCc2sccc2C1	nt	nt	11.2%	nt	-3.5%	nt
CC1CC1C(=O)Nc1nc(-c2cccs2)c(-c2cccs2)s1 (stereo not drawn)	?	-0.9%	31.6µM*	?	-10.5%	?
SMILES	BLM helicase inh	PKM2 activator	RECQ1 inh-1	JMJD2E inh	APE1 inh	RECQ1 inh-2	others
CC(C)=C(C#N)c1nc2ccccc2s1	-2.4%	-4.5%	10µM*	0.5%	-3.8%	-9.9%
C#CCN1C(=O)S/C(=C\c2ccc(-c3ccc(C(=O)O)cc3C)o2)C1=O	-26.0%	4.0%	nt	nt	?	nt
c1cncc(-c2cncnc2NC2CCNCC2)c1	0.8%	nt	-8.3%	nt	8.2%	nt
COc1cccc(CNC(=O)c2ccc(CS(=O)Cc3ccc(Cl)cc3)o2)c1 (stereo not drawn)	0.9%	nt	nt	nt	nt	nt
COC1=C(Nc2ccc(C)cc2)C(=O)c2ccccc2C1=O	-6.6%	-7.8%	?	14.1µM*	?	-13.6%
Cc1nnc(NC(=O)CSc2nnc(-c3ccc(S(=O)(=O)N4CCCC4)cc3)n2C)s1	-5.7%	-21.8%	-0.7%	-6.0%	4.4%	nt	RECQ1 inh conf=-1.0%;ADP FP counter=13.4%
COC(=O)c1ccc(Cl)cc1NC(=O)N1CC=C(c2c[nH]c3ccccc23)CC1	-9.3%	nt	nt	nt	nt	nt
Cn1ncc(Cl)c1C(=O)N1CCN(c2ccccc2)CC1	-0.8%	-1.1%	nt	nt	15.7%	nt
C=C(C)C(=O)OCC(C)O (stereo not drawn)	nt	nt	-5.9%	nt	-4.3%	nt
Cc1ccc(S(=O)(=O)c2[nH]c(-c3ccccc3)nc2SCC(=O)O)cc1	-1.8%	nt	nt	nt	nt	nt
COc1ccc(-n2cccc2/C=C2\C(=N)N3N=C(c4ccco4)SC3=NC2=O)cc1	12.6µM*	2.8%	?	-24.9%	10µM*	7.08µM*
O=C1NC(=O)/C(=C/c2cccn2-c2ccc(P(O)O)cc2)N1	nt	nt	nt	nt	38.4%	nt

From PubChem
